MEKK2mut PB1 HTS = signal of MEK5 binding to mutant human MEKK2 PB1 domain; 0.35% of 290,000 active; bead flow cytometry, Alexa488-MEK5 binding to MEKK2 mutant; percent response, % at 10 µM; AID 1530; in the data active = percent response above about 24%, passing the limit was not always enough
MEKK3 PB1 HTS = modulators (inhibitors or enhancers) of MEK5 binding to human MEKK3 PB1 domain. Q99759. bead-based flow cytometry, Alexa488-MEK5 binding to MEKK3; actives lie on both sides; 0 = blocked by unlabeled MEK5, 100 = vehicle. binding response (% of control), % at 10 µM. 1.4% of 290,000 active. AID 1529;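 active = binding response more than 3 SD above or below the average of its plate-row segment, actives on both sides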;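 note: Alexa488 bead fluorescence after subtracting the streptavidin-only scavenger bead signal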
Arbovirus anti = blocks arbovirus infection | inhibition, % at 10 µM | arbovirus infection cell-based antiviral screen | 0.37% of 200,000 active; in the data active = inhibition above about 30%
Pf gamet viab = inhibitors of late stage P. falciparum gametocyte viability; P. falciparum stage V gametocytes, ATP luminescence, 24 h; 0.065% of 150,000 active; inhibition, % at 10.9 µM; AID 743093;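 active = inhibition above the mean plus 3 SD of compounds within the control limits, set per campaign, cut at about 38% in these data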;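 note: 0% = DMSO wells and 100% = medium only without gametocytes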
MEKK2 WT-MEK5 = raises or lowers MEK5 binding to wildtype human MEKK2 PB1 domain; bead flow cytometry, Alexa488-MEK5 binding to MEKK2 WT; actives lie on both sides; Q9Y2U5; 1.1% of 290,000 active; binding response (% of control), % at 10 µM; in the data active = binding response below about 67% or above about 130%
MEKK2wt confirm = raises or lowers MEK5 binding to wildtype human MEKK2, retest | shares compounds with MEKK3 PB1 HTS | bead flow cytometry, Alexa488-MEK5 binding to MEKK2 WT; actives lie on both sides | binding response (% of control), % at 10 µM | 2.4% of 5,900 active | AID 1892; in the data active = binding response below about 16% or above about 210%; inactive = in between
MEKK2mut-MEK5 = signal of MEK5 binding to mutant human MEKK2, retest; shares compounds with MEKK3 PB1 HTS; AID 1893; percent response, % at 10 µM; 2% of 5,900 active; bead flow cytometry, Alexa488-MEK5 binding to MEKK2 mutant; in the data active = percent response mostly above about 71%, no sharp cut-off; inactive = mostly below about 38%;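 note: higher means compound restores mutant binding toward wildtype level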
MEKK3-MEK5 inh = confirmation of inhibitors of MEK5 binding to human MEKK3; shares compounds with MEKK3 PB1 HTS; bead flow cytometry, Alexa488-MEK5 binding to MEKK3; active compounds read low; binding response (% of control), % at 10 µM; 1.8% of 5,900 active; AID 1894;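 active = binding response below 72% of control, or above a set upper limit, though filed actives all read lower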;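 note: 100% = DMSO only wells and 0% = binding blocked by excess unlabeled MEK5; lower values mean stronger disruption of MEK5 binding to MEKK3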
Numbers without * were called inactive; / = no result given; [ ] = dose if it differs, or a comment. An excerpt weighted towards active compounds, which were near 2.4% of everything screened.

SMILES	MEKK2mut PB1 HTS	MEKK3 PB1 HTS	Arbovirus anti	Pf gamet viab	MEKK2 WT-MEK5	MEKK2wt confirm	MEKK2mut-MEK5	MEKK3-MEK5 inh
O=C(Nn1c(O)c(C=C2N=c3ccccc3=N2)sc1=S)c1ccccc1	-39.0	65.0	-0.1	/	17.0*[inhibitor]	52.0	-23.0	91.0
CCC(C)NS(=O)(=O)c1ccc(S(=O)(=O)N(CCc2ccc(OC)c(OC)c2)Cc2cccs2)cc1 (centres undefined)	-1.0	147.0*	-1.2	/	107.0	99.0	-2.0	102.0
CCOc1ccc(NC(=O)C2Cc3ccccc3CN2S(=O)(=O)CC)cc1 (centres undefined)	-5.0	104.0	0.1	7.3	95.0	/	/	/
CN1CCc2c(sc3c2C(=O)NC(c2ccc(-c4cccc(Cl)c4)o2)N3)C1 (centres undefined)	42.0	82.0	-15.1	/	170.0*	127.0	48.0	104.0
CN1CCN(c2ccc(NC(=O)c3sc4ccccc4c3Cl)cc2)CC1	2.0	113.0	-8.6	5.2	121.0	/	/	/
Cc1ccccc1NC1=NC(=S)N(CC(N)=O)C12CCOC(C)(C)C2 (centres undefined)	-8.0	47.0*[inhibitor]	/	13.0	48.0	99.0	1.0	104.0
O=C(COC(=O)/C=C/c1cccs1)NC(=O)Cc1ccccc1	-2.0	138.0*	3.6	-3.5	112.0	101.0	3.0	101.0
CCO/C=C1\SC(=S)N(c2ccc(Cl)cc2)C1=O	1.0	108.0	/	11.8	104.0	/	/	/
c1ccc(-c2oc3ncnc(NCCCn4ccnc4)c3c2-c2ccccc2)cc1	6.0	105.0	-23.7	/	120.0	/	/	/
C/C(=N/Nc1ccc([N+](=O)[O-])cc1)c1c[nH]c2ccccc12	7.0	103.0	/	-30.6	129.0	/	/	/
O=C(N/N=C/c1cccc(F)c1)NC1CCCCC1	16.0	102.0	-3.3	-20.7	116.0	/	/	/
Cc1cccc(C(=O)NC(=S)NC(C)c2ccccc2)c1 (centres undefined)	/	/	/	-11.3	/	/	/	/
Cc1ccc2nc(SC(C(=O)c3ccccc3)c3ccccc3)nc(C)c2c1 (centres undefined)	-2.0	96.0	-5.8	-4.2	96.0	/	/	/
CC1CCCN(c2nc3c(c(=O)[nH]c(=O)n3C)n2CCSc2nc3ccccc3o2)C1 (centres undefined)	-13.0	82.0*[inhibitor]	3.3	/	101.0	108.0	10.0	108.0
CN(C)CCCN(C(=O)c1sc2ccccc2c1Cl)c1nc2ccc(F)cc2s1	5.0	111.0	1.6	/	143.0*	179.0	36.0	105.0
CC1=CC2=NC(=O)/C(=C\c3cccn3CCOc3cccc(C)c3)C(=N)N2O1	-1.0	101.0	-12.7	-31.5	106.0	/	/	/
CN(C)C/C=C/C(O)(c1ccccc1)c1ccccc1	3.0	101.0	/	3.3	104.0	/	/	/
COc1ccc(/C=N/NC(=O)C2(C)NC(C)(C)Cc3ccccc32)cc1 (centres undefined)	-3.0	96.0	7.3	7.7	101.0	/	/	/
O=C(Nn1c(O)c(C=C2N=c3ccccc3=N2)sc1=S)c1cccc(Cl)c1	-4.0	79.0	-9.5	/	49.0*[inhibitor]	63.0	-21.0	95.0
O=C(NCc1ccccc1)c1ccc(=O)[nH]n1	7.0	115.0	1.9	10.5	115.0	/	/	/
COc1ccc(NC(=O)N2CCN(c3cccc(C(F)(F)F)c3)CC2)cc1	-21.0	0.0*[inhibitor]	9.6	/	0.0*[inhibitor]	97.0	-4.0	101.0
O=C(O)CCCNc1cc(N2CCC3(CC2)OCCO3)c2noc3c2c1C(=O)c1ccccc1-3	/	/	-10.2	/	/	/	/	/
Clc1ccc(Cl)c(OCCCCNCc2ccccc2)c1	3.0	98.0	-36.7	0.7	125.0	/	/	/
Cn1c(=O)n(C)c2cc(S(=O)(=O)NCCOCCO)ccc21	-27.0	2.0*[inhibitor]	-3.0	/	-1.0*[inhibitor]	103.0	2.0	102.0
CCOC(=O)C1=C(C)NC(C)=C(C(=O)OCC)C1C(=O)OCC(=O)N(C)C1CCS(=O)(=O)C1 (centres undefined)	-3.0	98.0	-5.5	-0.1	99.0	/	/	/
COc1ccc(OC)c(NC(=O)CSc2nnnn2-c2ccc3c(c2)OCO3)c1	12.0	128.0*	-8.3	5.5	116.0	98.0	-2.0	96.0
CCOC(=O)C1=C(c2ccccc2)NC(N)=NC1c1ccc(OCc2ccc(Cl)cc2)c(OC)c1 (centres undefined)	82.0*	105.0	/	-17.6	248.0*	251.0*	121.0*	112.0
COc1cc(/C=N/NC(=O)CCc2c(C)n[nH]c2C)ccc1O	6.0	123.0*	4.3	/	111.0	104.0	5.0	104.0
